In the library only some 3.5% were active in any assay of this set; here they are far more common.
MITF inh – blocks human microphthalmia-associated transcription factor; inhibition, % at 2.6 µM; 0.91% of 650,000 active; AlphaScreen MITF homodimerization, bead proximity signal; AID 1259374; in the data active means inhibition above about 50%
TEAD-YAP block – TEAD-YAP interaction inhibition; 1.4% of 640,000 active; inhibition, % at 9.12 µM; HEK-TIYL cells, TEAD-Gal4/YAP UAS-luciferase luminescence; in the data active means inhibition above about 32%
FBW7 act – activators of human E3 ligase FBW7 | Q969H0 | AlphaScreen FBW7–phospho-cyclin E peptide binding, activator screen | normalized activity (activation), % at 26.1 µM | 0.13% of 650,000 active | AID 1259310; in the data active means normalized activity above about 1.9%;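 further: purified mutant Fbw7 with reduced substrate affinity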
GPR151 ag – activates the human receptor GPR151. Q8TDV0. PathHunter beta-arrestin GPR151 cells, luminescence. activation, % at 11.2 µM. 1% of 650,000 active; in the data active means activation above about 4.9%
GPR151 conf act – confirmation of human GPR151 activators | shares compounds with GPR151 ag | GPR151 PathHunter beta-arrestin cells, luminescence, 90 min; % of EA-reagent control over plate median | activation, % at 11.2 µM | 6,700 tested, under 10 active | AID 1508609;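 active means mean percent activation across replicates above the confirmation screen cutoff of 4.91%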
GPR119 counter – counter-screen for GPR151 activators: effect on human GPR119; shares compounds with GPR151 ag; GPR119 PathHunter beta-arrestin cells, luminescence, 90 min; 0 = compound-well median, 100 = enzyme-acceptor control; activation, % at 11.2 µM; 0.3% of 6,700 active; AID 1508611;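 active means mean percent activation in the counterscreen above 29.09%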;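 further: counterscreen on off-target GPR119 to flag nonselective hits from the GPR151 activator screen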
Target sequence (Q8TDV5 whole entry, looked up): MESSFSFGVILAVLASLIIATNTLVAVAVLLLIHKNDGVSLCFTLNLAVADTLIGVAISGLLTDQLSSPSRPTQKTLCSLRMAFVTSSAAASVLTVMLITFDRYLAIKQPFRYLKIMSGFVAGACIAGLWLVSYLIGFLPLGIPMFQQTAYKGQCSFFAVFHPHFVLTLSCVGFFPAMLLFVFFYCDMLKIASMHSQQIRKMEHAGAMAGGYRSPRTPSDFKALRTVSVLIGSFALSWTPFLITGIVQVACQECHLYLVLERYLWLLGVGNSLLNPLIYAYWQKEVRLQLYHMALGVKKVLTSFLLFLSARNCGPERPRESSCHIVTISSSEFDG
Each line names hits and unclear results; the compound was inactive in the other large screens (follow-up assays come after a bar, where shown); ! = a repeat was not active.

COc1cc(Nc2cc(-c3ccc(C(N)=O)cc3)nc(N)n2)cc(OC)c1OC	GPR151 ag 12 | GPR151 conf act inactive | GPR119 counter inactive
COc1ccccc1-c1cc2nc(C)c(CCC(=O)NCC(OC)OC)c(C)n2n1	none
CCCNC(=O)c1ccc2nc(-c3ccc(OC)cc3)sc2c1	GPR151 ag 11 | GPR151 conf act inactive | GPR119 counter inactive
COc1ccc(NC(=O)CCNS(=O)(=O)c2ccc(OC)c([N+](=O)[O-])c2)cn1	none
Fc1ccc(-c2[nH]ncc2CCN2CCOCC2)cc1	GPR151 ag 9.9 | GPR151 conf act inactive | GPR119 counter inactive
O=C(C1CCC1)N1CCOc2ccc(CN3CCN(c4ccccn4)CC3)cc2C1	none
COc1cc(-c2nc3s/c(=C\c4ccc(N(C)C)cc4)c(=O)n3n2)cc(OC)c1OC	none
CCc1cccc(C)c1NC(=O)Cn1cnc2c(cnn2-c2ccc(OC)cc2)c1=O	GPR151 ag 6.9 | GPR151 conf act inactive | GPR119 counter inactive
COC(=O)c1cc(NC(=O)c2cccs2)c(=O)n2c(=O)c3c(C)c(C)sc3[nH]c12	none
Cc1ccc(N2C(=O)C3CC=CC(C)C3C2=O)cc1 (centres undefined)	GPR151 ag 12 | GPR151 conf act inactive | GPR119 counter inactive
C[C@]1(Cn2ccnn2)[C@H](C(=O)O)N2C(=O)C[C@H]2S1(=O)=O	GPR151 ag 10! | GPR151 conf act inactive | GPR119 counter inactive
CCOc1ccc(-c2nc(NC(C)=O)c3c(=O)oc4c(OC)cccc4c3n2)cc1	GPR151 ag 9.2 | GPR151 conf act inactive | GPR119 counter inactive
COc1ccc(OC)c(C(=O)COC(=O)c2cc(C)ccc2C)c1	none
CCC(Sc1nnc(-c2ccccc2)n1N)C(=O)O (centres undefined)	none
CCCCCC1CCC(C2CCC(C(=O)Oc3ccc(OCCCC)c(Cl)c3Cl)CC2)CC1 (centres undefined)	none
Cc1ccc(OCCN2CCNCC2)c(Br)c1	none
O=C(CN1C(=O)NC2(CCN(Cc3ccccc3)CC2)C1=O)N1CCOCC1	none
CCCOc1ccc(C2Oc3ccccc3C3CC(c4cccc5ccccc45)=NN32)cc1 (centres undefined)	none
N[C@H](Cc1cccc(F)c1)c1nc2ccc(-c3cn[nH]c3)cc2[nH]1	none
O=C1N[C@@H](Cc2cnc[nH]2)C(=O)N2CCN(C(=O)c3ccc(F)cc3)C[C@H]12	GPR151 ag 6.0 | GPR151 conf act inactive | GPR119 counter inactive
O=C(N[C@H]1C[C@H]2C(=O)N[C@@H](Cc3ccccc3)C(=O)N2C1)c1ccc(Cl)c(Cl)c1	none
CSc1ccc(CN2CCC(O)CC2)cc1	none
C=C(C)C(=O)Nc1sc(C)c(-c2ccccc2)c1C(N)=O	none
COC(=O)c1ccc(-n2nnnc2SCC(=O)N2CCOCC2)cc1	GPR151 ag 4.9 | GPR151 conf act inactive | GPR119 counter inactive
Cc1cccc(C(=O)Nc2ccc(F)cc2F)c1[N+](=O)[O-]	GPR151 ag 11 | GPR151 conf act inactive | GPR119 counter inactive
COc1cccn2c(C(=O)Nc3ccc(Cl)cc3)c(C(F)(F)F)nc12	GPR151 ag 14.2 | GPR151 conf act inactive | GPR119 counter inactive
CNC(=O)c1cc(F)ccc1Nc1cc(Nc2ccc3c(c2)CC(=O)N3)ncc1C(F)(F)F	none
Cc1cnc(-c2c(C)nn(C)c2C)nc1NCCc1ccc(O)cc1	GPR151 ag 5.7 | GPR151 conf act inactive | GPR119 counter inactive
COCCNCCCOc1ccc(C)cc1[N+](=O)[O-]	GPR151 ag 7.3 | GPR151 conf act inactive | GPR119 counter inactive
CCOC(=O)C1=C(O)/C(=C\c2ccc(F)cc2)N=C1C	none
O=C(CS(=O)CC(=O)Nc1ccc2c(c1)OCCO2)Nc1ccc(Cl)cc1 (centres undefined)	GPR151 ag 6.7 | GPR151 conf act inactive | GPR119 counter inactive
CCOC(=O)c1sc2c(c1NC(=O)Cc1ccccc1)CCCC2	none
Cc1ccccc1C(=O)NCc1nc(-c2ccccc2)no1	GPR151 ag 6.9 | GPR151 conf act inactive | GPR119 counter inactive
Cc1cc2ccccc2n1CCNC(=O)c1ccc(F)c(F)c1	none
CN1CCCC(n2nc(Cc3ccc(Cl)cc3)c3ccccc3c2=O)CC1 (centres undefined)	GPR151 ag 5.4! | GPR151 conf act inactive | GPR119 counter inactive
CCc1n[nH]c(=S)n1/N=C/c1ccccc1F	none
O=C(O)c1cc([N+](=O)[O-])cc([N+](=O)[O-])c1N1CCCC1	none
CCN1CCN(S(=O)(=O)c2cc(C(=O)Nc3cccc(C)c3)ccc2F)CC1	GPR151 ag 6.1 | GPR151 conf act inactive | GPR119 counter inactive
Cc1ccc(C(=O)Nc2ccc(C(=O)CN3C(=O)CSC3=O)cc2)cc1	GPR151 ag 5.8 | GPR151 conf act inactive | GPR119 counter inactive
Nn1cnn2c(SCC(=O)Nc3cnccn3)nnc12	none
Cc1ncc(CN2CCC(C(=O)Nc3ccc(-n4cccn4)cc3)CC2)s1	none
COc1ccc(-c2noc(CN(C(C)C)S(=O)(=O)c3ccc(F)cc3)n2)cc1	GPR151 ag 11 | GPR151 conf act inactive | GPR119 counter inactive
Cc1cc(/C=N\Nc2ccc([N+](=O)[O-])cn2)c(C)n1-c1ccccc1F	none
COC(=O)c1cc(-c2ccccc2)sc1NC(=O)CN1C(=O)c2ccccc2C1=O	GPR151 ag 15 | GPR151 conf act inactive | GPR119 counter inactive
CC(C)OCCCNc1ncnc(N)c1[N+](=O)[O-]	TEAD-YAP block 40, GPR151 ag 7.7 | GPR151 conf act inactive | GPR119 counter inactive
CCOc1ccc(S(=O)(=O)N2CCN(C)CC2)cc1-c1nc2c(C(C)(C)C)nn(C)c2c(=O)[nH]1	GPR151 ag 5.1 | GPR151 conf act inactive | GPR119 counter inactive
COc1ccc(-c2cc(C(F)(F)F)n3nc(C(=O)Nc4cccc(C)c4Cl)c(Cl)c3n2)cc1OC	none
Cc1nc2c(C(=O)NCc3ccccc3Cl)cnn2c(C)c1Cc1cccc(Cl)c1	GPR151 ag 5.3 | GPR151 conf act inactive | GPR119 counter inactive
CN(Cc1nc(-c2ccccc2)no1)S(=O)(=O)c1ccc(Cl)cc1	GPR151 ag 5.5 | GPR151 conf act inactive | GPR119 counter inactive
O=C(Nc1ccc(F)cc1F)C1CCN(C(=O)c2ccc(Br)cc2)CC1	GPR151 ag 5.5 | GPR151 conf act inactive | GPR119 counter inactive
N#C/C=C(\c1ccc(F)cc1)N1CCOCC1	GPR151 ag 8.4 | GPR151 conf act inactive | GPR119 counter inactive
Cc1cc(C)c(S(=O)(=O)N(Cc2ccccc2)c2ccccn2)c(C)c1	none
COc1ccc(-c2nc3ccccc3s2)cc1NC(C)=O	GPR151 ag 4.9 | GPR151 conf act inactive | GPR119 counter inactive
